Screening data deposited in PubChem by National Center for Advancing Translational Sciences (NCATS).
NPR1 antag: human Npr1 receptor antagonism | P16066 | HEK293 hNpr1 GloSensor cGMP, ANP-stimulated luminescence | Potency, µM (doses to about 46.3 µM), for the others: at the highest dose activity change, negative = inhibition, actives largely listed as inhibitors | actives 1.6% (n = 76,000); calls by dose curve; note: nearly all actives have a fitted effect of over 60% in size
Target sequence (P16066 whole entry, looked up): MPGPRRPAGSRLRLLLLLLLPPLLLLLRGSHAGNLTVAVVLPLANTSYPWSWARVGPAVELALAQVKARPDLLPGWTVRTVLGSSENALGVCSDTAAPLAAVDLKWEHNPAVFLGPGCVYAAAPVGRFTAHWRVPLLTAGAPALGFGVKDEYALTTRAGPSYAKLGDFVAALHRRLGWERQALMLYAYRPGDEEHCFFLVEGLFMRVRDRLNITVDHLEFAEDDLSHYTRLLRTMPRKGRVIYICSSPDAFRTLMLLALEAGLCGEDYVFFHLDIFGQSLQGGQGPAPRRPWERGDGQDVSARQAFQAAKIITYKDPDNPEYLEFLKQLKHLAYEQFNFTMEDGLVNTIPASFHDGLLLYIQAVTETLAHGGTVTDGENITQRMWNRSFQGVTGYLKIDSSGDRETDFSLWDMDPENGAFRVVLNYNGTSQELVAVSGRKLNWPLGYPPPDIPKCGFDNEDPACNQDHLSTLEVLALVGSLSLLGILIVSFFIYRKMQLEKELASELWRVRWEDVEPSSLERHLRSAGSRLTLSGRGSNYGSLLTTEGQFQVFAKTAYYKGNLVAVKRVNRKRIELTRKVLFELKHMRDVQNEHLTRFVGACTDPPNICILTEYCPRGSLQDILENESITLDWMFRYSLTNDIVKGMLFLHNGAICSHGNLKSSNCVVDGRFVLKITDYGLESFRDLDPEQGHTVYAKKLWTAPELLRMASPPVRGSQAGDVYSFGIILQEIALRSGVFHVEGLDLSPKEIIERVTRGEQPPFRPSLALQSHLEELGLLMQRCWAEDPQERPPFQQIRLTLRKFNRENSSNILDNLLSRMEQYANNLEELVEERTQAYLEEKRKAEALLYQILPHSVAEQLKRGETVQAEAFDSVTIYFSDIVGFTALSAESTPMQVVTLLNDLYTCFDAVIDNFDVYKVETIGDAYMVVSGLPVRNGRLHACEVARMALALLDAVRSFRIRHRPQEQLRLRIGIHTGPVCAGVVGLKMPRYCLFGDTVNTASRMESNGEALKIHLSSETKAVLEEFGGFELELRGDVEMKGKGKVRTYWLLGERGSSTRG
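Compound pre-incubated 30 min at room temperature on GloSensor-loaded HEK293 cells stably carrying hNpr1 and the pGS-40F cGMP biosensor. Stimulation uses hNppA at 0.1 nM final; luminescence is taken at baseline and 20 min post-agonist.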
Luciferase inh: inhibitors of firefly (Photinus pyralis) luciferase. P08659. purified P. pyralis luciferase, luminescence, biochemical. Potency, µM (doses to about 115 µM), actives largely listed as inhibitors. actives 2.5% (n = 76,000). AID 1347043; note: nearly all actives have a fitted effect of over 65% in size
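Luminescence read by CCD imaging after purified firefly luciferase (10nM final) was added to substrate buffer holding 10uM D-luciferin and 10uM ATP, pH 7.5, pre-dosed with compound.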
HEK293 tox: cytotoxic compounds in HEK 293 cells; AID 1345083; actives 6.6% (n = 94,000); Potency, µM (series often up to 115 µM), for inactives: at the highest dose activity change, negative = cytotoxicity, most hits filed as inhibitors; HEK 293 viability, ATP luminescence (CellTiter-Glo), 48-72 h; note: nearly all actives have a fitted effect of over 60% in size
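qHTS cytotoxicity; HEK 293, 250 cells/well; compound pinned; 48 or 72 hr, 37 degree Celsius, 5% CO2, 95% humidity; CellTiter-Glo, 10 min RT; luminescence (ATP).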
GPT2 inhibitor: blocks human glutamate pyruvate transaminase 2 | Q8TD30 | Recombinant GPT2, coupled pyruvate oxidase/HRP Amplex Red fluorescence | Potency, µM (titrated, usually from 57.7 µM), for the others: at the highest dose activity change, negative = inhibition, actives largely listed as inhibitors | actives 0.25% (n = 100,000); note: nearly all actives have a fitted effect of over 60% in size
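Inhibition is scored from Amplex Red fluorescence generated when pyruvate oxidase and HRP act on pyruvate released by GPT2. Reactions contain 10ng/uL enzyme, 250uM a-KG and 2mM L-alanine and run 30 min at room temperature.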
3T3 cytotox: NIH 3T3 cell cytotoxicity | Potency, µM (highest dose often 96.7 µM), inactives show top-dose activity change, negative = cytotoxicity, hits mostly inhibitors | actives 4.3% (n = 94,000) | NIH 3T3 viability, CellTiter-Glo ATP luminescence, 48-72 h; note: nearly all actives have a fitted effect of over 55% in size
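Cells were seeded at 400 per well, treated with pin-transferred compound, and kept 48 or 72 hr at 37 °C before CellTiter-Glo addition and luminescence imaging of cellular ATP.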
* = called active by the depositor; i = inactive; ? = inconclusive; . = not tested or not shown; [ ] = remark or other dose. Rows were chosen to be rich in hits. Some 10% of all compounds tested hit in one or more screens of this group. Unless noted, calls come from the whole dose curve; as a rule, active = well fitted curve in the direction sought with a large enough effect; inconclusive = small, poorly fitted or top-dose-only effect, or another doubt; inactive = no such curve, though single readings can be large; an effect the other way counts as inactive or inconclusive. % is set by controls: 0 for no effect and ±100 for the full control effect; potency is the fitted concentration of half-maximal effect.

SMILES	NPR1 antag	Luciferase inh	HEK293 tox	GPT2 inhibitor	3T3 cytotox
COC[C@@H]1OCCN(S(=O)(=O)c2cc(OC)ccc2OC)[C@H]1c1ccccc1	.	.	-6.6%	0.7%	-8.4%
N#Cc1cccc(CN2CCOC[C@H]2c2ncc(-c3ccc(F)cc3)[nH]2)c1	0.2%[70.6 µM]	i	63.1µM*	i	?
Cc1cc(C)cc(C(=O)N2CCN(C3CCN(CCC(C)C)C3=O)CC2)c1 (stereo not drawn)	2.3%	i	2.3%	3.4%	1.3%
Cc1noc(C)c1[S+](=O)([O-])NC1CCN(C(=O)c2ccc(-c3cccs3)cc2)CC1	.	.	?	2.2%	?
CC(C)NC(=O)c1cc(-c2ccc(Cl)nc2)nc2c1cnn2C	.	.	?	-41.3%	22.4µM*
CC(=O)Nc1ccc(NC[C@@H]2C=C(C)[C@H](Cc3nnc(C)o3)C[C@H]2C(C)C)cn1	-0.6%[70.6 µM]	i	112µM*	i	-14.0%[174 µM]
COc1ccc(Cc2nc3nccc(-c4ccc(OC)c(OC)c4)n3n2)cc1	0.5%	i	?	i	14.1µM*
COc1ccc(CCN2Cc3cc(NC(=O)c4ccc(OC)cc4)ccc3OC(C)C2=O)cc1 (stereo not drawn)	0.8%	i	89.1µM*	i	-27.9%
O=C(NCc1ccccc1Cl)C1CCN(Cc2ccccc2-c2ccccc2F)CC1	.	.	?	.	44.7µM*
Cc1noc2c(NCCc3ccccn3)cc(-c3ccccn3)nc12	1.0%[70.6 µM]	i	56.2µM*	-9.1%[88.5 µM]	?
O=C(NCc1nnc2ccc(-c3ccccc3)nn12)c1cccc(C(F)(F)F)c1	-11.2%	i	?	-0.5%	?
CN(C)CC(=O)N1CCC(N2C(=O)C3(CCCC3)C2c2ccccc2)CC1 (stereo not drawn)	6.8%	i	-1.4%	-10.6%	-5.3%
COc1cccc(-c2cn3c(n2)N(C(=O)C2CCC2)CCC3)c1	-3.4%	?	?	i	4.8%
O=C(NCc1cccs1)C1CCCCN1Cc1ccc(-c2ccsc2)cc1 (stereo not drawn)	.	.	28.2µM*	-20.5%	25.1µM*
O=C(NC1CCCCC1)c1cn2cc(-c3ccc(C(F)(F)F)cc3)sc2n1	.	.	3.1%	-3.6%	-18.0%
Cc1nn2c(c1-c1ccccc1-c1ccccc1)N(Cc1ccc(OCC(=O)O)cc1)CCC2	-25.0%	i	?	0.3%	?
Cc1cccc(NC(=O)N2CCC(Cc3nncn3CC3CC3)CC2)c1	.	.	i	-2.0%	?
COc1cccc(CN2CCC(C(=O)Nc3ccccc3-c3cccc(OC)c3)CC2)c1	?	i	22.4µM*	-10.1%	?
Cc1cn2nnc(C(=O)NC3CCCCCCC3)c2c(=O)[nH]1	7.3%	?	-29.5%	i	-5.2%
COc1ccc(CNC(=O)[C@@H]2Cc3c[nH]c4cccc(c34)[C@H](CC(C)C)N2)cc1	-11.9%[70.6 µM]	i	79.4µM*	-4.0%[88.5 µM]	44.7µM*
COC1CN(c2cccc(F)c2)C12CCN(C(=O)C1CCCCC1)CC2 (stereo not drawn)	-1.5%	i	28.2µM*	2.0%	-22.0%
Cc1ccc(-c2cc3c(=O)n(CCNC(=O)Cc4ccccc4Cl)ccn3n2)c(C)c1	-25.0%	2.51µM*	-25.9%	i	-20.6%
O=C(c1ccsc1)N1CCCn2cc(-c3ccccc3)nc21	-2.5%	39.8µM*	?	i	4.0%
Cc1ncoc1C(=O)NCc1cc(Cl)cc2c(C)c(-c3ccccc3)[nH]c12	2.82µM*	?	?	i[11.5 µM]	?
Cc1ccc(N2CCN(C(=O)c3cc4n(n3)CC(c3ccc(Cl)cc3)OC4)CC2)cc1 (stereo not drawn)	?	i	?	-6.6%	?
SMILES	NPR1 antag	Luciferase inh	HEK293 tox	GPT2 inhibitor	3T3 cytotox
C[C@H]1CCCN1C(=O)c1nnc(COc2ccc(C#N)cc2)n1-c1cccnc1	-4.4%[70.6 µM]	i	?	i	39.8µM*
COCCNc1ncc(-c2cccc(N[S+](C)(=O)[O-])c2)c2c1OCC2	3.0%[70.6 µM]	63.1µM*	?	i	?
COc1cc(F)ccc1-c1nc(-c2c(C)noc2C)cc2[nH]c(C)cc12	-0.3%[70.6 µM]	i	?	0.1%[88.5 µM]	35.5µM*
Cn1cc(CN[C@H]2[C@H](O)[C@H](O)C[C@@H]2c2ccc(N3CCOCC3)nc2)cn1	4.0%[70.6 µM]	i	-2.3%[172 µM]	i	2.4%[174 µM]
Cc1nc(CCNC(=O)C2CC2)no1	2.8%	i	5.7%	i	0.8%
O=C(Nc1cccc2cccnc12)c1ccc(N2C(=O)[C@@H]3C4C=CC(C4)[C@@H]3C2=O)cc1	.	.	.	2.3%	.
COCCn1ccc2c(C3=CCOCC3)nc(-c3cccc4[nH]ccc34)cc21	-1.3%[70.6 µM]	i	28.2µM*	?	50.1µM*
COc1ccc(-c2cc3c(ccn3Cc3ccncc3)c(N3CCOCC3)n2)cn1	3.0%[70.6 µM]	i	?	4.3%[88.5 µM]	?
CC(C)(C)OC(=O)N1CC(Nc2cccc(C(F)(F)F)c2)C1	.	.	?	-18.9%	?
Cc1ccc(CNC(=O)c2ccc3c(c2)CN(CC2=Cc4ccccc4OC2)CCO3)cc1	?	i	28.2µM*	i	?
CC(O)CN1CC2(CCC1=O)CCN(C(=O)c1ccnn1C)CC2 (stereo not drawn)	14.2%	i	-17.6%	-11.6%	-11.0%
CC(C)(Oc1nn(Cc2cccc(Cl)c2)c2ccccc12)C(=O)NCC[S+](C)(=O)[O-]	?	i	?	i	?
Cc1noc(C)c1[S+](=O)([O-])N1CCC(c2nn(-c3ccccn3)c(=O)[nH]2)CC1	.	.	-4.3%	0.3%	-10.7%
O=C(NCC1CC1)c1noc(-c2ccccc2F)n1	-11.8%	39.8µM*	-4.8%	?	-6.9%
CCC(CC)C(=O)N1CC[C@@H](CC(=O)O)[C@@H](CC2=NCCc3ccc(C)cc32)C1	-5.3%[70.6 µM]	i	1.7%[172 µM]	-4.7%[88.5 µM]	?
O=C(NC1CC1)C1CCN(C(=O)c2ncn3c2COC(c2ccc(Cl)cc2)C3)CC1 (stereo not drawn)	3.9%	?	-3.9%	-7.1%	-4.6%
O=C(NCC1CC1)c1ccc2nnc(-c3cncc(Cl)c3)n2c1	.	.	0.1%[172 µM]	i	-4.0%[138 µM]
CCCCC(=O)N1CCc2c(nc3cc(-c4ccccc4Cl)[nH]n3c2=O)C1	-5.9%	i	?	4.8%	15.8µM*
Cc1noc(C)c1-c1cc(-c2ccncc2)cn2cncc12	2.3%[70.6 µM]	i	?	1.0%[88.5 µM]	?
